Screening data (PubChem)
HT1080 IDH1KD tx – toxicity to HT-1080 IDH1 knockdown cells (counter line) | Potency, µM (doses to about 46.1 µM), without a hit: top-dose activity, negative = toxicity, hits mostly cytotoxic | HT-1080 IDH1 knockdown viability, ATP luminescence, 48 h | 360,000 tested, 2% active;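 further: potency means the concentration at half of the fitted maximal effect; 0% = DMSO wells and -100% = cell-free medium wells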
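IDH1KD HT-1080 cells, 750/well, RPMI + 5% FBS; compound pinned after 2 h settling; 48 h, 37 °C; CellTiter-Glo luminescence; % activity normalised to DMSO and no-cell wells; curves fitted, classed by r2 and efficacy.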
DT40 TDP1 CPT – growth inhibition of DT40 Tdp1-/-;hTDP1 cells with camptothecin (screen for TDP1 inhibitors); chicken DT40 Tdp1-/-;hTDP1 cells + 20 nM CPT, ATP luminescence, 48 h; Potency, µM (series often up to 46.2 µM), for the others: at the highest dose activity change, negative = growth inhibition, actives largely listed as inhibitors; 420,000 tested, 12% active; AID 686979; further: potency means the concentration at half of the fitted maximal effect; nearly all actives have a fitted effect of over 55% in size
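Chicken DT40 Tdp1-/- cells stably complemented with human TDP1 were seeded at 400 cells/well in medium containing 20 nM camptothecin, exposed to pin-transferred compounds, and grown at 37 °C for at least 48 hr. Viability was read as ATP luminescence.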
HT1080NT lethal – kills 2HG-producing HT-1080-NT fibrosarcoma cells. HT-1080-NT fibrosarcoma viability, CellTiter-Glo ATP luminescence, 48 h. Potency, µM (doses to about 46.1 µM), for the others: at the top dose activity, negative = less viability, hits mostly cytotoxic. 360,000 tested, 1.6% active. AID 686970;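 further: NT is the 2HG producing partner of a matched IDH1 knockdown line; potency means the concentration at half of the fitted maximal effect; 0% = DMSO-treated cells and -100% = media-only wells without cells; nearly all actives have a fitted effect of over 55% in size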
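Viability by CellTiter-Glo luminescence after 48 h compound exposure at 37C of HT-1080-NT cells (750/well, RPMI, 5% FBS). % activity scaled between DMSO wells and medium-only wells, then curve-fitted and categorized by curve class.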
uPA generation – blocks generation of uPA at the cell surface. cell surface uPA generation assay, qHTS. Potency, µM (series often up to 38.3 µM), inactives show at the highest dose activity change, negative = inhibition, most hits filed as inhibitors. 330,000 tested, 0.31% active. AID 540303; active means well fitted inhibition curve with a large enough effect; inconclusive means small, poorly fitted or top-dose-only effect; inactive means no such curve, though single readings can be large or run the other way; tested in mouse RAW 264.7 cells; further: potency means the concentration at half of the fitted maximal effect; nearly all actives have a fitted effect of over 55% in size
DT40 TDP1 no CPT – qHTS for Inhibitors of human tyrosyl-DNA phosphodiesterase 1 (TDP1): qHTS in cells in absence of CPT; DT40 Tdp1-/- hTDP1 cells, no CPT, ATP luminescence, 48 h; Potency, µM (titrated, usually from 46.2 µM), for inactives: at the highest dose activity change, negative = growth inhibition, hits mostly inhibitors; 420,000 tested, 15% active; AID 686978, 2013; further: potency means the concentration at half of the fitted maximal effect; nearly all actives have a fitted effect of over 55% in size
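Readout: luminescence from CellTiter-Glo after 30 min in the dark at RT. Cells: DT40 Tdp1-/- with stable hTDP1, 400/well. Exposure: compounds alone, ≥48 hr, 37 °C.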
IL-1B inflam inh – inhibitors of inflammasome signaling (IL-1 beta secretion); THP-1 LPS/ATP IL-1B secretion, AlphaLISA, 16 h; active compounds read low; activity change, % at 57.5 µM; 360,000 tested, 4.7% active; in the data active means activity change below about -50%; inconclusive means mostly about -30% to -49%
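Secreted IL-1B measured by AlphaLISA bead assay after 16 h compound exposure of THP-1 cells; compounds (final up to 57.5 uM) added 1 h before LPS (250 ng/mL) and ATP (1.25 mM) stimulation; lower signal means less secretion.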
Starred values were filed as active, the others as inactive; ? = inconclusive; / = no result given; [ ] = another dose, or the depositor's remark. Rows were chosen to be rich in hits. Some 19% of all compounds tested hit in one or more screens of this group. Unless noted, the call rests on the fitted dose curve; in most records, active means well fitted curve in the direction sought with a large enough effect; inconclusive means small, poorly fitted or top-dose-only effect, or another doubt; inactive means no such curve, though single readings can be large; an effect the other way counts as inactive or inconclusive. Unless noted, on the % scale 0 is the no-effect control and ±100 the full control effect.

SMILES	HT1080 IDH1KD tx	DT40 TDP1 CPT	HT1080NT lethal	uPA generation	DT40 TDP1 no CPT	IL-1B inflam inh
CCCCOC(=O)c1ccc(NC(=O)CSC2=Nc3ccccc3C3CC=NN23)cc1 (configuration not stated)	-29%	23µM*	-20%	-2%	?	45
Cc1nc(N2CCC(C)CC2)c2c(C)c(C(=O)Nc3cccc(C(F)(F)F)c3)sc2n1	?	?	?	-1%	?	0
CC(=O)Nc1ccc(NC(=O)c2cc(-c3cc(C)cc(C)c3O)n[nH]2)cc1	-11%	12µM*	-7%	-5%	16µM*	-5
CC1(O)C(c2ccccc2)=Nc2ccccc21 (configuration not stated)	-14%	?	-14%	/	?	30
Cc1cc(CN(Nc2ccccc2)c2ccccc2)cc(C)n1	-4%	?	-5%	/	15µM*	44
COc1ccc(-c2noc(CN3CCN(C(=O)c4cccs4)CC3)n2)c(OC)c1OC	9%	?	6%	-14%	-9%	-3
Cc1cnccn1	/	?	/	/	11%	/
O=C1Nc2ccccc2N(C(=O)c2ccc(-c3ccccc3)cc2)C1c1nc2ccccc2[nH]1 (configuration not stated)	16µM*	?	?	/	21µM*	21
O=C(COC(=O)/C=C/c1ccc(C(F)(F)F)cc1)NC1CCS(=O)(=O)C1 (configuration not stated)	17%	?	3%	-1%	21µM*	-1
COc1ccc(OCC(=O)Nc2c(C(=O)N3CCN(C)CC3)oc3ccccc23)cc1	9%	-23%	1%	-3%	-14%	-4
O=C(Nc1ccc2ccccc2c1)c1nc(S(=O)(=O)Cc2ccccc2F)ncc1Cl	/	0.71µM*	/	/	1.3µM*	/
Cc1cc(C(=O)N2CCc3ccccc3C2)c(C)o1	10%	16µM*	9%	?	?	-15
O=C(NC1CCCC1)C1C(c2ccc(C(F)(F)F)cc2)=Nc2ccccc2N1C(=O)c1cc2ccccc2[nH]1 (configuration not stated)	-25%	?	-29%	/	13µM*	24
COc1cccc(CN2CCC3(CCC(CNC(=O)c4cc(C)nn4C)O3)CC2)c1OC (configuration not stated)	/	4%[9.04 µM]	/	/	-20%	/
Cc1cccc(C)c1Nc1sc(C(=O)c2ccccc2)c(N)c1C(=O)Nc1ccc(F)cc1	/	?	/	/	21µM*	/
CCCCCCSc1nsc(NC(=O)CC(C)C)n1	15µM*	-17%	?	4%	?	7
COc1ccccc1NC(=O)CSc1nncs1	0%	-2%	0%	-5%	-10%	13
CCOc1ccccc1C(=O)NC1CC2CCCC(C1)N2Cc1ccc(C)cc1 (configuration not stated)	3%	?	-10%	3%	21µM*	2
Oc1c(C(Nc2cccc(C(F)(F)F)c2)c2ccncc2)ccc2cccnc12 (configuration not stated)	?	16µM*	-29%	-5%	18µM*	60
O=C(NCc1ccco1)/C(=C/c1ccc(C(F)(F)F)cc1)c1nc2ccccc2[nH]1	-13%	?	-16%	?	?	-73*
Cn1cc([N+](=O)[O-])c(C(=O)Nc2cc(Oc3cccnc3)cc([N+](=O)[O-])c2)n1	18µM*	-18%	21µM*	-5%	?	-96*
CCCNC(=O)C1CCC(CNS(=O)(=O)c2ccc3c(c2)N(C(C)=O)CCO3)CC1 (configuration not stated)	5%	-2%	-3%	3%	-4%	68
CC(C)CCNC(=O)Nc1ccc2c(c1)N(Cc1ccccc1)C(=O)c1ccccc1S2	/	18µM*	/	/	?	/
O=[N+]([O-])c1ccc(O)c(/C=N/Nc2nc3ccccc3[nH]2)c1	?	4.1µM*	?	-13%	2.1µM*	31
Cc1ccc(C2(C)NC(=O)N(CC(=O)NC(=O)NC(C)C)C2=O)cc1 (configuration not stated)	-9%	11%	-13%	3%	2%	18
SMILES	HT1080 IDH1KD tx	DT40 TDP1 CPT	HT1080NT lethal	uPA generation	DT40 TDP1 no CPT	IL-1B inflam inh
COC(=O)C(NC(=O)COc1ccccc1)(Nc1nc2c(s1)CCCC2)C(F)(F)F (configuration not stated)	0%	-12%	3%	-1%	?	2
NC(=O)c1ccc(=O)n(Cc2ccc(Cl)cc2Cl)c1	0%	-27%	-4%	4%	-28%	17
Cc1noc(C)c1C(=O)N1CCC1(C)C(=O)NS(=O)(=O)c1ccc(F)cc1F (configuration not stated)	22%	4%	5%	/	0%	8
COc1ccc(-c2cc(NC=O)c3ncc(-c4cnn(C)c4)n3c2)cc1	?	?	?	/	?	0
N#CCc1ccc(NS(=O)(=O)c2ccc(N3CCCC3=O)cc2)cc1	-9%	13µM*	-8%	3%	?	62
COc1ccc(CN2CCNC(=O)C2CC(=O)N(C)CCCN2CCOCC2)cc1C (configuration not stated)	-8%	4%	1%	3%	18%	-2
O=c1c2cc3c(cc2n(Cc2ccccc2)c(=O)n1Cc1nc(-c2ccccc2)no1)OCO3	/	-25%	/	/	-22%	/
CCn1c(SCC(=O)Nc2cc(OC)c(OC)c(OC)c2)nnc1-c1cccs1	0%[9.24 µM]	?	-24%	7%	21µM*	-3
CC(=O)N1CCN(CC(=O)Nc2ccccc2Sc2ccccc2)CC1	1%	?	-3%	-4%	23µM*	0
O=C(Nc1ccc(Nc2ccccc2)cc1)c1c(F)c(F)c(F)c(F)c1F	?	6.5µM*	-3%	-7%	6.5µM*	-68*
COc1cc(CCC(=O)Nc2cccc(C(F)(F)F)c2)cc(OC)c1OC	9%	?	12%	2%	13µM*	1
COc1ccc(CCNC(=O)CCc2c(C)nc3cc(-c4cccc(F)c4)nn3c2C)cc1OC	/	8.2µM*	/	/	8.2µM*	/
O=C(NCCCN1CCCCC1)c1ccc(CS(=O)c2ccc(F)cc2)o1 (configuration not stated)	9%	-19%	-1%	-6%	27%	3
O=C(Nc1cccc(N2CCC(NCc3cnn(-c4cccc(F)c4)c3)CC2)c1)c1ccncc1	/	-7%[9.04 µM]	/	/	?	/
CC(C)OC(=O)Nc1ccc2c(c1)N(C(=O)CCN(C)C)c1ccccc1CC2	8%	-27%	2%	-16%	-1%	-13
O=C1c2ccccc2-c2onc3ccc(NCCCn4ccnc4)c1c23	?	15µM*	?	?	?	-97*
COc1ccc(C(CNC(=O)CSc2ccccc2F)N2CCOCC2)cc1 (configuration not stated)	-2%	-5%	-7%	-1%	-19%	-3
